PubChem BioAssay (NCATS)
Records with an inconclusive call do not appear. Active and inactive are the calls of the source. The call rests on the fitted dose curve; in most records, active means well fitted curve in the direction sought with a large enough effect; inconclusive means small, poorly fitted or top-dose-only effect, or another doubt; inactive means no such curve, though single readings can be large; an effect the other way counts as inactive or inconclusive. Where a SMILES comes first, the peptide text is derived from it. [ ]: non-standard residue; d: D form.

Tests used:
NIH3T3 = test: qHTS assay to identify novel small-molecules to repurpose for Merkel cell carcinoma treatment (AID 1296009); settings: MCC and control cell lines, CellTiter-Glo viability, 72 h; at 44.8 µM (top of the series) unless noted; further: nearly all actives have a fitted effect of over 60% in size
How it was run: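 qHTS format: cells treated with library compounds in DMSO across 8 (NPC) or 11 (MIPE) concentrations. Readout after 72 hr at 37 degree celsius was CellTiter-Glo luminescence.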

C33A = test: Primary qHTS to identify gynecologic anti-cancer compounds using libraries of approved drugs and bioactive compounds (AID 1345084); settings: Gynecologic cancer cell panel viability, ATPlite luminescence, 48 h; series mostly up to 57.5 µM; further: nearly all actives have a fitted effect of over 55% in size
How it was run: (§1)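 Five-concentration response, 48 h; readout is ATP-driven luciferase luminescence.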

CAOV3 = test: as above; settings: Gynecologic cancer cell panel viability, ATPlite luminescence, 48 h; series mostly up to 57.5 µM
How it was run: as §1

CASKI = test: as above; settings: Gynecologic cancer cell panel viability, ATPlite luminescence, 48 h; series mostly up to 57.5 µM
How it was run: as §1

Es-2 = test: as above; settings: Gynecologic cancer cell panel viability, ATPlite luminescence, 48 h; series mostly up to 57.5 µM
How it was run: as §1

HeLa = test: as above; settings: Gynecologic cancer cell panel viability, ATPlite luminescence, 48 h; series mostly up to 57.5 µM
How it was run: as §1

Hek293T = test: as above; settings: Gynecologic cancer cell panel viability, ATPlite luminescence, 48 h, control line for the selectivity index; series mostly up to 57.5 µM
How it was run: as §1

Measured: Potency

CC1CCC2C(C)(C)C(O)CCC2(C)C12Cc1c(O)cc3c(c1O2)CN=C3N (stereo not given)
inactive: all assays above

CCS(=O)(=O)N1CCC([C@@H](C)n2c(C)c(C(=O)NCc3c(OC)cc(C)[nH]c3=O)c3ccccc32)CC1
inactive: all assays above

Cc1cc(Nc2ncc(Cl)c(Nc3ccccc3S(=O)(=O)C(C)C)n2)c(OC(C)C)cc1C1CCNCC1
inactive: all assays above

CC1NC(=O)CNC(=O)C(C(C)C)NC(=O)C2CCCN2C(=O)C(C(C)C)NC(=O)C(Cc2c[nH]c3ccccc23)NC1=O (stereo not given) (cyclo(GAWVPV); configuration not given here)
inactive: NIH3T3 inactive [at 17.4 µM] | C33A | CAOV3 | CASKI | Es-2 | HeLa | Hek293T

CC(=O)OC1C(O)CC(O[C@@H]2O[C@H](CO)[C@@H](O)[C@H](O)[C@H]2O)C2CCC3C(=O)OC(c4ccoc4)CC3(C)C21 (stereo not given in full)
inactive: NIH3T3 inactive [at 17.4 µM] | C33A | CAOV3 | CASKI | Es-2 | HeLa | Hek293T

O=c1ccn([C@@H]2O[C@H](CO)[C@@H](O)[C@H]2O)c(=O)[nH]1
inactive: all assays above

C=CC(C)(C)O[C@@H]1O[C@H](CO[C@@H]2OC[C@](O)(CO)[C@H]2O)[C@@H](O)[C@H](O)[C@H]1O
inactive: all assays above

CO[C@@H](Cc1ccc(OCCc2nc(-c3ccccc3)oc2C)c2ccsc12)C(=O)O
inactive: all assays above

NS(=O)(=O)NCCNc1nonc1C(=Nc1ccc(F)c(Br)c1)NO
inactive: all assays above

C=CC(C)(C)C1(CC2NC(=O)C3CCCN3C2=O)C(=O)Nc2cc3c(cc21)C=CC(C)(C)O3 (stereo not given)
inactive: NIH3T3 inactive [at 17.4 µM] | C33A | CAOV3 | CASKI | Es-2 | HeLa | Hek293T

O=C(O[C@H]1[C@@H]2C=CO[C@@H](O[C@@H]3O[C@H](CO)[C@@H](O)[C@H](O)[C@H]3O)[C@@H]2[C@@]2(CO)O[C@@H]12)c1ccc(O)cc1
inactive: NIH3T3 inactive [at 17.4 µM] | C33A | CAOV3 | CASKI | Es-2 | HeLa | Hek293T

CC(=O)OC(CSC1CCC(=O)OC(C)CCC(=O)C1)C(=O)O (stereo not given)
inactive: all assays above

CCNC(=O)CCC/C=C\C[C@@H]1[C@@H](/C=C/C(O)CCc2ccccc2)[C@@H](O)C[C@@H]1O (stereo not given in full)
inactive: all assays above

CC(=O)N[C@H](Cc1ccc(O)cc1)C(=O)N[C@H](CCCN=C(N)N)C(=O)N[C@H](Cc1ccccc1)C(N)=O (Ac-[dY]-[dR]-[dF]-NH2)
inactive: all assays above

CC1CCC(=O)CC(O)C(O)CC(=O)O1 (stereo not given)
inactive: all assays above

CC1[C@@H](O)[C@@H](O)C2[C@]3(C)C(C[C@H]4OC(=O)[C@H](O)[C@]1(O)[C@@]24C)C(C)(O)C[C@H](O)[C@H]3O (stereo not given in full)
inactive: NIH3T3 inactive [at 17.4 µM] | C33A | CAOV3 | CASKI | Es-2 | HeLa | Hek293T

C=CC(C)(CC/C=C(\C)CC/C=C(\C)CC(O)/C=C(\C)C(=O)O)O[C@@H]1O[C@H](CO)[C@@H](O)[C@H](O)[C@H]1O[C@@H]1O[C@H](CO)[C@@H](O)[C@H](O)[C@H]1O (stereo not given in full)
inactive: NIH3T3 inactive [at 17.4 µM] | C33A | CAOV3 | CASKI | Es-2 | HeLa | Hek293T

COc1cc(C[C@H]2COC(=O)[C@@H]2Cc2ccc(O)c(OC)c2)ccc1O
inactive: all assays above

N#CC1C(=O)Nc2scc(-c3ccc(-c4ccccc4O)cc3)c2C1=O (stereo not given)
inactive: all assays above

COc1cc([C@@H]2Oc3c(OC)cc(CCCO)cc3[C@@H]2CO[C@@H]2O[C@H](CO)[C@@H](O)[C@H](O)[C@H]2O)ccc1O
inactive: NIH3T3 inactive [at 17.4 µM] | C33A | CAOV3 | CASKI | Es-2 | HeLa | Hek293T
